Reference: PubChem BioAssay (NCATS)
Records with an inconclusive call do not appear. Unmarked numbers belong to inactive results. The source made the active and inactive calls. Calls follow the shape of the full dose curve.

Assay: qHTS assay for small molecule disruptors of the mitochondrial membrane potential - 1 hr assay (AID 651754); also: nearly all actives have a fitted effect of over 35% in size
Conditions: series mostly up to 92.2 µM; ratio change, negative = depolarisation: at the top concentration
Outline: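 HepG2 cells, attached overnight at 37C, were exposed to compound or DMSO vehicle for 1 hr at 37C, 5% CO2, then stained with Mito-MPS dye for 30 min. Red aggregate versus green monomer fluorescence reports membrane potential.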
% is scaled to controls: 0 for no effect and ±100 for the full control effect; potency is read from the fitted curve at half-maximal effect.

| SMILES | ratio change, negative = depolarisation | Potency |
| --- | --- | --- |
| CCCCCCc1ccc(-c2ccc(C#N)cc2)cc1 | -14.7% |  |
| Nc1cnn([C@@H]2O[C@H](CO)[C@@H](O)[C@H]2O)c(=O)n1 | 5.72% |  |
| CCCCCCCCOc1ccc(C(=O)O)cc1 | -18.7% |  |
| Oc1c(Cl)cc(Cl)c(Cl)c1Cl |  | 42.2 µM (active) |
| CC(C)OCC1CO1 (stereo not given) | -0.171% |  |
| C/C(Cl)=C/CCl | 1.58% |  |
| CCCCNCC | -3.8% |  |
| O=c1[nH]ncc2ccccc12 | -9.09% |  |
| c1ccc(COCc2ccccc2)cc1 | -1.6% |  |
| O=[N+]([O-])c1cccc(I)c1 | 0.584% |  |
| Nc1ccc2c(c1)C(=O)c1ccccc1C2=O |  | 1.33 µM (active) |
| c1ccc2c(c1)ccc1ccccc12 | -8.72% |  |
| Nc1ccc(N=Nc2ccccc2)c(N)c1 |  | 9.44 µM (active) |
| Cc1ccc(C(=O)O)cc1[N+](=O)[O-] | 1.1% |  |
| COc1ccc([N+](=O)[O-])cc1N | -8.58% |  |
| OCC(CO)(CBr)CBr | 0.53% |  |
| Nc1cc(C(=O)O)c(O)c(S(=O)(=O)O)c1 | -0.269% |  |

| SMILES | ratio change, negative = depolarisation | Potency |
| --- | --- | --- |
| Oc1ccc2c(c1)OCO2 | 1.41% |  |
| c1ccncc1 | 1.86% |  |
| CC(=O)OC1CC(C)OC(C)O1 (stereo not given) | 9% |  |
| O=C(OCc1ccccc1)c1ccccc1O | -8.24% |  |
| C/C=C/C=C/C=O | 0.284% |  |
| c1c[nH]cn1 | 3.99% |  |
| O=C(O)/C=C/c1ccc(/C=C/C(=O)O)cc1 | -1.72% |  |
| CCCCOC(=O)COc1ccc(Cl)cc1Cl | 3.63% |  |
| CCCCCCN | -0.284% |  |
| CC(=O)Nc1cccc(C)c1 | 8.09% |  |
| CCC(Cl)CC(Cl)C(Cl)C(Cl)C(Cl)C(C)Cl (stereo not given) | -20.1% |  |
| COc1ccc(C)cc1N | 2.29% |  |
| CCc1ccc(C(c2ccc(CC)cc2)C(Cl)Cl)cc1 | -14.8% |  |
| C=CC1CO1 (stereo not given) | 3.8% |  |
| CCOC(=O)C1OC1c1ccccc1 (stereo not given) | 0.776% |  |
| COc1ccc(C(=O)Nc2ccccc2)cc1[N+](=O)[O-] |  | 33.5 µM (active) |

Assay: qHTS assay for small molecule disruptors of the mitochondrial membrane potential - 5 hr assay (AID 651755); also: nearly all actives have a fitted effect of over 40% in size
Conditions: JC-1-type ratio dye; series mostly up to 92.2 µM; ratio change, negative = disruption: at the top concentration
Outline: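 HepG2, 2,000 cells/well, overnight attach; cpd or DMSO 5 hr, 37C/5% CO2; Mito-MPS 30 min 37C; fluor 490/535 + 540/590 nm.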

| SMILES | ratio change, negative = disruption | Potency |
| --- | --- | --- |
| CCCCCCc1ccc(-c2ccc(C#N)cc2)cc1 | -7.01% |  |
| Nc1cnn([C@@H]2O[C@H](CO)[C@@H](O)[C@H]2O)c(=O)n1 | 3.05% |  |
| CCCCCCCCOc1ccc(C(=O)O)cc1 | -23% |  |
| Oc1c(Cl)cc(Cl)c(Cl)c1Cl |  | 37.6 µM (active) |
| CC(C)OCC1CO1 (stereo not given) | 3.01% |  |
| C/C(Cl)=C/CCl | 1.05% |  |
| CCCCNCC | 2.6% |  |
| O=c1[nH]ncc2ccccc12 | -6.33% |  |
| c1ccc(COCc2ccccc2)cc1 | -2.77% |  |
| O=[N+]([O-])c1cccc(I)c1 | -4.14% |  |
| Nc1ccc2c(c1)C(=O)c1ccccc1C2=O |  | 1.5 µM (active) |
| c1ccc2c(c1)ccc1ccccc12 | -3.67% |  |
| Nc1ccc(N=Nc2ccccc2)c(N)c1 |  | 10.6 µM (active) |
| Cc1ccc(C(=O)O)cc1[N+](=O)[O-] | -5.49% |  |
| COc1ccc([N+](=O)[O-])cc1N | -10.4% |  |
| OCC(CO)(CBr)CBr | 2.68% |  |
| Nc1cc(C(=O)O)c(O)c(S(=O)(=O)O)c1 | 6.89% |  |
| Oc1ccc2c(c1)OCO2 | 1.21% |  |
| c1ccncc1 | 0.32% |  |

| SMILES | ratio change, negative = disruption | Potency |
| --- | --- | --- |
| CC(=O)OC1CC(C)OC(C)O1 (stereo not given) | -9.66% |  |
| O=C(OCc1ccccc1)c1ccccc1O | -12.3% |  |
| C/C=C/C=C/C=O | 0.602% |  |
| c1c[nH]cn1 | 0.0911% |  |
| c1ccc(SCCSc2ccccc2)cc1 | -10.2% |  |
| O=C(O)/C=C/c1ccc(/C=C/C(=O)O)cc1 | -6.54% |  |
| CCCCOC(=O)COc1ccc(Cl)cc1Cl | 0.518% |  |
| CC(=O)OC(C(=O)c1ccccc1)c1ccccc1 (stereo not given) | -2% |  |
| CCCCCCN | 1.6% |  |
| CC(=O)Nc1cccc(C)c1 | 1.29% |  |
| CCC(Cl)CC(Cl)C(Cl)C(Cl)C(Cl)C(C)Cl (stereo not given) | -1.27% |  |
| COc1ccc(C)cc1N | 0.303% |  |
| CCc1ccc(C(c2ccc(CC)cc2)C(Cl)Cl)cc1 | -10.2% |  |
| O=[N+]([O-])c1ccccc1Nc1ccccc1 | -3.1% |  |
| C=CC1CO1 (stereo not given) | 2.42% |  |
| COc1cc(-c2ccc(N=C=O)c(OC)c2)ccc1N=C=O | -20.6% |  |
| CCOC(=O)C1OC1c1ccccc1 (stereo not given) | 8.96% |  |
| COc1ccc(C(=O)Nc2ccccc2)cc1[N+](=O)[O-] |  | 37.6 µM (active) |
